Screens (PubChem)
Vaccinia mCherry – inhibitors of vaccinia virus infection (mCherry reporter signal). Potency, µM (top dose mostly 36.5 µM), inactives show at the top dose activity change, negative = inhibition, actives largely listed as inhibitors. AID 720579. 310,000 tested, 0.63% active. Vaccinia virus mCherry reporter infection, fluorescence; calls by dose curve; tested in A549 cells; also: potency is read from the fitted curve at half-maximal effect; nearly all actives have a fitted effect of over 35% in size
LASV entry inh – Lassa virus entry inhibition; Lassa virus pseudotype entry inhibition, cell reporter; Potency, µM (titrated, usually from 37.9 µM), inactives show top-dose activity change, negative = inhibition, usual class: inhibitors; 300,000 tested, 1.2% active; calls by dose curve; tested in HEK293 cells; also: potency is read from the fitted curve at half-maximal effect; nearly all actives have a fitted effect of over 50% in size
HCMV inh – inhibitors of human cytomegalovirus | HFF cells, HCMV-luciferase reporter, 72 h; active compounds read low | activity change, negative = inhibition, % at 57.5 µM | 410,000 tested, 4.5% active | AID 1259415; in the data active = activity change below about -60%; inconclusive = no clear call, values can overlap the other calls; inactive = above about -39%
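Compounds were evaluated in HFFs infected with an HCMV luciferase reporter virus (MOI 1 PFU/cell). Luciferase in lysates collected 72 h post infection served as the replication measure.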
FMDV antiviral – antivirals against foot and mouth disease virus; FMDV antiviral cell-based qHTS; Potency, µM (doses to about 57.9 µM), for the others: at the highest dose activity change, negative = inhibition, usual class: inhibitors; AID 1159524; 410,000 tested, 1.2% active; calls by dose curve; tested in HEK293T cells; also: read-out not given here; potency is read from the fitted curve at half-maximal effect; nearly all actives have a fitted effect of over 45% in size
VACV Venus inh – vaccinia inhibition (Venus reporter) | 330,000 tested, 0.46% active | AID 720580 | Potency, µM (series often up to 36.5 µM), inactives show at the top dose activity change, negative = inhibition, actives largely listed as inhibitors | Vaccinia virus Venus reporter expression, fluorescence; calls by dose curve; tested in A549 cells; also: potency is read from the fitted curve at half-maximal effect; nearly all actives have a fitted effect of over 30% in size
Marburg entry inh – Marburg virus entry inhibition; Marburg virus pseudotyped entry inhibition, cell reporter; Potency, µM (top dose mostly 37.8 µM), for inactives: at the top dose activity change, negative = inhibition, hits mostly inhibitors; 300,000 tested, 1.8% active; calls by dose curve; tested in HEK293 cells; also: potency is read from the fitted curve at half-maximal effect
Starred values were filed as active, the others as inactive; i = inactive; ? = inconclusive; . = no result shown; ! = repeats disagree; [ ] = dose if it differs, or a comment. Hits are enriched below; roughly 6.5% of the tested compounds scored in any of these assays. % is scaled to controls: 0 for no effect and ±100 for the full control effect.

SMILES | Vaccinia mCherry | LASV entry inh | HCMV inh | FMDV antiviral | VACV Venus inh | Marburg entry inh
C[C@@H]1CCCCO[C@@H](CN(C)Cc2ccc(Cl)c(Cl)c2)[C@@H](C)CN([C@H](C)CO)C(=O)c2cc(NC(=O)CCC(F)(F)F)ccc2O1 | ? | . | -60* | -21% | ? | .
CCCN1C(=O)/C(=C/c2cc(C)n(C)c2C)SC1=Nc1ccc(OC)cc1 | . | ? | -2 | -22% | ? | ?
COc1ccc2nc(N3C(=O)CNC3=S)sc2c1 | i[7.34 µM] | -17% | -69* | 25% | 0%[7.34 µM] | ?
CCOc1ccc(S(=O)(=O)Nc2cccc(C(=O)N3CCN(c4ccccn4)CC3)c2)cc1 | ? | . | -62* | -27% | -22% | .
CC1CCCCC1NC(=O)CN1C(=O)NC(Cc2ccccc2)(Cc2ccccc2)C1=O (stereo unspecified) | -9% | 1% | 0 | 6% | -7% | 13%
CCCCCCCCCCCCCCCCn1cc[n+](C)c1 | ? | -28% | -96* | 32µM* | ? | ?
Cc1ccc2nc(-c3cccc(SC4CCCCC4)c3)c(NCc3ccccc3)n2c1 | -34% | . | -22 | 25µM* | ? | .
COc1ccc(OC[C@@H](O)CNC(=O)c2cccc3c2C(=O)c2ccc(-c4ccc(F)cc4OCc4ccccc4)cc2S3(=O)=O)cc1 | ? | . | . | -19% | ? | .
CCOC(=O)c1cc(-c2ccc(C)cc2)n(CC(=O)Nc2ccccc2F)c1C | ? | . | -82* | 13% | ? | -12%[46.1 µM]
COc1ccc2[nH]c(C)c(C(=O)CN(C)CC(OC)OC)c2c1 | -13% | . | . | . | -10% | .
CC(=O)N1CCc2cc(S(=O)(=O)NC3CCCc4ccccc43)ccc21 (stereo unspecified) | ? | -21% | -64* | ? | -29% | ?
COc1ccc(CCNCc2c(C(=O)O)c(C)n(Cc3c(F)cccc3Cl)c2C)cc1OC | 4% | 8%[46.1 µM] | -2 | -6% | 4% | 1%[46.1 µM]
CCN1c2ccccc2-n2cccc2C12CCN(C(=O)Nc1ccccc1Br)CC2 | -19% | ? | -18 | -21% | -21% | .
CC1CCN(Cc2c(C(=O)N/N=C/c3cc(Br)ccc3O)nnn2-c2nonc2N)CC1 | ? | ? | -102* | -7% | ? | 2µM*
CCn1c(CNC(=O)c2ccc(OC)cc2)nnc1SCC(=O)Nc1ccc(C)cc1 | -13% | 14%[46.1 µM] | 20 | 19% | -14% | 17%[46.1 µM]
O=C(Nc1ccc(F)cc1F)C1CCN(S(=O)(=O)c2ccc3[nH]c(=O)ccc3c2)CC1 | 5% | 1%[46.1 µM] | -17 | -21% | 4% | .
O=C(COC(=O)c1ccccc1C(=O)c1ccc(Cl)cc1)NCCc1ccccc1 | ? | -19% | -76* | -17% | ? | ?
Fc1ccc(Nc2nc(SCc3cccc(F)c3)nc3ccccc23)cc1 | -1% | -24%[46.1 µM] | -87* | -3% | -12% | .
CC(=O)c1ccc(NC(=O)Nc2ccc([N+](=O)[O-])cc2)cc1 | -14% | 7% | 2 | -2% | 1% | ?
C=C1C=C(C(F)F)n2ncc(C(=O)NC(C)CC)c2N1 (stereo unspecified) | -5% | . | . | . | -14% | .
C=C1C(=O)[C@]23C[C@H]1CCC2[C@@]1(C)C(C[C@@H]3O)[C@](C)(C(=O)OC)CC[C@@H]1OC(C)=O (stereo partly specified) | 3.2µM* | . | -101* | 8.9µM* | 1.8µM* | .
Cc1ccc(C)c(CN2C(=O)C3(c4ccccc42)N(c2ccc(Cl)cc2)C(=O)CS3(=O)=O)c1 (stereo unspecified) | 0% | 17%[46.1 µM] | -4 | -21% | -3% | .
CCCN1C(=O)C(Cc2nc3ccccc3c(=O)n2CC)c2ccccc21 (stereo unspecified) | -1% | 2%[46.1 µM] | 47 | -21% | -15% | 0%[46.1 µM]
CCCN1C(=O)C[C@H](S(=O)(=O)c2ccccc2)[C@H]1c1ccccc1OC | . | . | -9 | . | . | .
COc1cc(/C=C2/C(=O)NN(c3ccc(C)c(Cl)c3)C2=O)cc([N+](=O)[O-])c1O | . | . | -30 | -27% | . | .
SMILES | Vaccinia mCherry | LASV entry inh | HCMV inh | FMDV antiviral | VACV Venus inh | Marburg entry inh
Cc1cccc(NC(=O)C2(C)CC3c4ccccc4C2c2ccccc23)c1C (stereo unspecified) | -22% | ? | ? | -29% | -32% | ?
Cc1ccc(NC(=O)Cn2c(=O)n(CC3CCC(C(=O)NC(C)C)CC3)c(=O)c3sccc32)cc1 (stereo unspecified) | 0% | 0%[46.1 µM] | -3 | -8% | -12% | .
Nc1nc(NCc2ccc(Cl)cc2)c2[nH]cnc2n1 | -13% | . | . | . | -12% | .
C/C(=N\NC(=S)NCc1ccccc1)c1ccc(Cl)s1 | -19% | -29% | ? | 50% | -19% | ?
COc1ccc(CCN2CCC(CNC(=O)c3cnn(-c4cccc(Cl)c4)c3C3CCN(C(=O)OC(C)(C)C)CC3)CC2)cc1 | ? | -24%[46.1 µM] | -101* | -6% | ? | .
COC(=O)[C@@H]1CC(=O)N[C@@H]1c1ccc(OC(C)C)c(OC)c1 | . | . | -17 | . | . | .
CCOC(=O)c1ccc(CN(Cc2ccc(F)cc2)S(=O)(=O)c2cc(C(=O)Nc3cccc(C(F)(F)F)c3)ccc2F)cc1 | -15% | 4%[46.1 µM] | 25 | -2% | -21% | .
O=C(CCCCn1cnc2c(=S)nc[nH]c21)Nc1ccc(C(=O)O)c(O)c1 | -13% | 7% | -73* | -11% | -2% | -12%
Cc1ccc(C)n1C1C(=O)N(Cc2ccc(C(F)(F)F)cc2)c2ccccc21 (stereo unspecified) | . | . | 30 | . | . | .
Cc1ccc(S(=O)(=O)N2CCN(c3nc(-n4cccn4)nc4ccccc34)CC2)cc1 | -9% | . | . | . | -8% | .
Cc1ccc(C=Nc2ccccc2C#N)s1 | -8% | 3% | -2 | 28% | -7% | 1%
CC1(C)C(=O)NC2=C1C(=O)C(=O)c1ccccc12 | . | . | . | 14µM* | . | .
O=C(/C=C/c1ccc(Cl)cc1Cl)Nc1ccc(CN2CCOCC2)cc1 | . | . | -86* | ? | . | .
Cc1cccc(CSc2nc(=O)c3c(n2C)NC(=O)CC3c2cc(F)cc(F)c2)c1 (stereo unspecified) | -10% | -9%[46.1 µM] | -1 | 15% | -12% | 2%[46.1 µM]
COc1ccc(NC(=O)c2cccc(Oc3ccc([N+](=O)[O-])cc3Cl)c2)cc1 | ? | ? | -87* | -6% | -21% | ?
CCn1cc([N+](=O)[O-])c(C(=O)N2N=C(c3ccc4ccccc4c3)CC2c2cc(Br)ccc2O)n1 (stereo unspecified) | 14µM* | ? | . | -16% | ? | ?
COc1cc2c(cc1OC)C(c1ccccc1)N(C(=O)c1ccccc1)CC2 (stereo unspecified) | . | . | -60* | -15% | . | .
FC(F)(F)COc1nc(N/N=C/c2cccnc2)nc(N2CCCCC2c2ccccn2)n1 (stereo unspecified) | i | -16% | -72* | -14% | -10% | -1%
COC(=O)C1CN(C#N)N(c2ccc(Cl)cc2)C12c1ccccc1-c1ccccc12 (stereo unspecified) | ? | 11µM* | . | 3.5µM* | ? | ?
COc1ccc(N=C2NN=C(c3ccc4c(c3)OCCO4)CS2)cc1 | . | -13% | 5 | 2% | -10% | 1%
Cn1ncc(Cl)c1C(=O)NC(=S)Nc1sc2c(c1C#N)CCCCC2 | -15% | 21% | -60* | -1% | -3% | 17%
O=C(NCc1nnc(SCC(=O)N2CCCCC2)o1)c1ccc(F)cc1 | -13% | 5% | -85* | 1% | -6% | 6%
CN1/C(=C\C(=O)c2ccco2)C(C)(C)c2ccccc21 | -17% | ? | -71* | ? | 22% | -36%
